From PubChem BioAssay
Shown are actives, neighbours in structure and some others; about 5.5% of the full set was active somewhere.
Six1-Eya2 inh = inhibitors of human Six1/Eya2 interaction; 360,000 tested, 0.56% active; AlphaScreen GST-Six1/His-Eya2 binding, biochemical; active compounds read low; Q15475+O00167; AID 651725; activity change, % (no concentration beside the values); in the data active means activity change below about -65%; inconclusive means mostly about -30% to -63%; further: on the % scale 0 is the no-effect control and ±100 the full control effect
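AlphaScreen luminescence read after one hour at 37 °C in darkness. Pin-transferred compounds met GST-Six1 and His-Eya2 protein (5X stock 250 nM/500 nM) plus glutathione donor and Ni-chelate acceptor beads (5X, 50 ug/mL).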
RORgamma inh = ROR gamma (mouse) transcription inhibition. Drosophila S2 Gal4-RORgamma UAS-luciferase reporter, 20 h. 310,000 tested, 5.4% active. Potency, µM (doses to about 53.6 µM), for inactives: at the highest dose activity change, negative = inhibition, most hits filed as inhibitors. P51450; further: potency means the concentration at half of the fitted maximal effect; on the % scale 0 is the no-effect control and ±100 the full control effect; nearly all actives have a fitted effect of over 60% in size
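Luminescence from a UAS-regulated Photinus luciferase reporter in stably transfected Drosophila Schneider cells is measured; decreased signal marks ROR gamma inhibition. Fusion expression is induced by 700 uM copper sulfate for 20 hr.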
CBFb RUNX1 block = inhibitors of human CBF-beta and RUNX1 interaction. Q01196+Q13951. AlphaScreen CBFb-His/RUNX1-biotin binding, biochemical. Potency, µM (series often up to 59.8 µM), without a hit: at the highest dose activity, negative = inhibition, hits mostly inhibitors. 230,000 tested, under 10 active. AID 1477; further: % of control where 0% means no effect
Target sequence (Q01196 whole entry, looked up): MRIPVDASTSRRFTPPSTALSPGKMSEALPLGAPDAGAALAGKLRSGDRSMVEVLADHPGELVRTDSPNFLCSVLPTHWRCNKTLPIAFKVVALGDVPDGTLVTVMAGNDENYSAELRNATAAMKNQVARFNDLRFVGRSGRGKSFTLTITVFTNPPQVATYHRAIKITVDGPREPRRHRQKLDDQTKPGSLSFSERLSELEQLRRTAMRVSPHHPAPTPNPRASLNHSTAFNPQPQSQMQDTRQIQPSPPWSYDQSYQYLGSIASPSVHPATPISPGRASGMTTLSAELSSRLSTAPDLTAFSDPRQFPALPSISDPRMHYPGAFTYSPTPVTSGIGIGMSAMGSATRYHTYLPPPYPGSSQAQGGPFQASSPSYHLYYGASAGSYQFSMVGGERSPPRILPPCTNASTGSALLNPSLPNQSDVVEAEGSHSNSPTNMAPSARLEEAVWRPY
Target sequence (Q13951 whole entry, looked up): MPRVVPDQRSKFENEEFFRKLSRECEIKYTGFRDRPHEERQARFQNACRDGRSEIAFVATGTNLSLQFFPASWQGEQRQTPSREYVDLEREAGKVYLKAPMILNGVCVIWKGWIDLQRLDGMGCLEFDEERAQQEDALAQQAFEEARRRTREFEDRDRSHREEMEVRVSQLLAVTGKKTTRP
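Bead-based AlphaScreen assay; binding partners His-tagged CBF-beta and biotinylated RUNX1 at 30 nM each. Compound exposure 15 min after a 20-min protein preincubation; bead step 90 min; all steps at room temperature.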
MBNL1-CUG inh = blocks human MBNL1 binding to CUG repeat RNA | Q9NR56 | Potency, µM (titrated, usually from 57.5 µM), for the others: at the top dose activity change, negative = inhibition, hits mostly inhibitors | TR-FRET MBNL1-His/biotin-(CUG)12 binding, 665/545 ratio | 280,000 tested, 0.036% active | AID 2675; active means well fitted inhibition curve with a large enough effect in the signal ratio, with a control signal flat, not every such curve was filed as active; inconclusive means small, poorly fitted or top-dose-only effect, or effect the other way, or a change in a side signal; inactive means no such curve, though single readings can be large or run the other way; the % refers to the signal ratio; further: potency means the concentration at half of the fitted maximal effect; on the % scale 0 is the no-effect control and ±100 the full control effect
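TR-FRET between His-tagged MBNL1 and biotin-(CUG)12 RNA, detected with Tb anti-His antibody (0.055 ng/ul) and streptavidin-XL665 (5 nM), 60 min at room temperature. Compounds titrated 92 nM to 58 uM; 665/545 nm ratio normalized to buffer and complex controls.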
CtBP-E1A blk = inhibitors of CtBP/E1A interaction | 340,000 tested, 0.49% active | AlphaScreen GST-E1A/His-CtBP binding, 1536-well; active compounds read low | AID 651724 | activity change, % (test concentration not listed); in the data active means activity change below about -65%; inconclusive means mostly about -30% to -63%; further: on the % scale 0 is the no-effect control and ±100 the full control effect
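AlphaScreen with 125 nM GST-E1A and 125 nM His-CtBP (5X stocks) in Tris pH 8.0, 300 mM NaCl, BSA, Tween 20, TCEP. Compounds preincubated 2 h at 37 deg C, then glutathione donor/nickel acceptor beads added for 1 h at 37 deg C in dark.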
VP16 counter = inhibits Gal4-VP16 luciferase reporter, ROR gamma counter-screen; Potency, µM (highest dose often 53.6 µM), for inactives: at the highest dose activity, negative = inhibition, hits mostly inhibitors; Drosophila S2 Gal4-VP16 UAS-luciferase, luminescence, 20 h; 310,000 tested, 3.5% active;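 further: Gal4-VP16 expression switched on by copper sulfate through the metallothionein promoter; potency means the concentration at half of the fitted maximal effect; on the % scale 0 is the no-effect control and ±100 the full control effect; nearly all actives have a fitted effect of over 50% in size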
* marks the source's active call; other numbers are inactive results; ? = inconclusive; nt = not tested or not shown; [ ] = remark or other dose. Unless noted, the call rests on the fitted dose curve; in most records, active means well fitted curve in the direction sought with a large enough effect; inconclusive means small, poorly fitted or top-dose-only effect, or another doubt; inactive means no such curve, though single readings can be large; an effect the other way counts as inactive or inconclusive.

SMILES	Six1-Eya2 inh	RORgamma inh	CBFb RUNX1 block	MBNL1-CUG inh	CtBP-E1A blk	VP16 counter
Cc1cccc(NC(=O)c2cccnc2Oc2ccccc2)c1C(=O)O	10	3%	nt	-6%	2	4%
COC(=O)c1cc(C)sc1NC(=O)CN1CCN(C(=O)C2CCCO2)CC1 (configuration not stated)	-7	10µM*	nt	1%	11	?
Cc1ccc(-c2csc(N(CCO)CCCn3c(C(F)(F)F)nc4cc(C(F)(F)F)ccc43)n2)cc1	-6	10µM*	nt	0%	4	?
CCN1C(=O)S/C(=C/c2ccc(Sc3nc4ccccc4[nH]3)o2)C1=O	-5	5.6µM*	8%	?	6	3.2µM*
Cc1ccc(NC(=O)COC(=O)c2ccco2)cc1	-3	1%	6%	-3%	0	10%
Cc1ccc2nc(Nc3nc(C)cc(C(F)(F)F)n3)nc(C)c2c1	5	-23%	1%	-4%	4	?
CC(=O)Nc1ccc(NC(=O)c2c(C)c(-c3ccccc3)nc3ccccc23)cc1	-24	nt	nt	nt	-1	nt
COc1cc(C(=O)C(=O)N2CCC(Cc3ccccc3)CC2)cc2ccccc12	-3	nt	nt	nt	-4	nt
CCOc1ccc2c(c1)C(=NNC(=O)c1ccncc1)c1cc(OCC)ccc1-2	-8	1.1µM*	-2%	3%	3	0.89µM*
COC(=O)c1ccc(C)c(NC(=O)c2c(-c3ccccc3)noc2C)c1	5	12%	17%	8%	12	-5%
O=[N+]([O-])c1ccc(O)c(/C=N/Nc2ccc(Cl)nn2)c1	-82*	1µM*	-23%	?	-91*	1.4µM*
CN1C(=O)C(Cl)(Cl)C(=O)c2ccccc21	9	11µM*	-3%	5%	-1	?
Cc1ccc(F)cc1CNC(=O)C1CCC(=O)N(CC2CCCCC2)C1 (configuration not stated)	11	?	nt	-4%	-9	-4%
CCOc1ccc(NC(=S)N(CCOC)C(C)c2cccnc2)cc1 (configuration not stated)	0	11µM*	4%	-5%	-6	-1%
COc1ccccc1NC(=S)N/N=C/c1ccc(O)cc1	?	4µM*	3%	-2%	-16	7.1µM*
CC(C)(C)OC(=O)NCc1ccc(CNC(=O)c2[nH]cnc2C(=O)NCC(=O)OCc2ccccc2)cc1	-2	-42%	nt	-2%	3	22µM*
COc1cccc(NC(=S)N/N=C2\CC3CCC2(C)C3(C)C)c1 (configuration not stated)	-22	0.56µM*	-17%	0%	21	5µM*
COc1ccc(NC(=O)c2cc(-c3cc(C)cc(F)c3)n[nH]2)cc1OC	-12	nt	nt	nt	-12	nt
C[C@@H]1NC(=O)[C@@H](C)COC(=O)[C@H](C)NC(=O)[C@@H](C)COC1=O	nt	8%[10 µM]	1%[13.1 µM]	nt	nt	-8%[10 µM]
CCCCCCCCCCOC(=O)Cn1c(COc2ccccc2C)[n+](C)c2ccccc21	-3	?	nt	4%	-2	16µM*
Cc1oc2cc3c(C(=O)N4CCCCC4)c(C)oc3cc2c1C(=O)N1CCCCC1	1	2µM*	-3%	8%	9	?
CCOc1ccc2nc(NC(=O)CSc3cn[nH]n3)sc2c1	-17	-1%	nt	-4%	7	-11%
O=C(NC(=S)Nc1cccc2cccnc12)c1ccccc1	-6	2.2µM*	-7%	8%	-3	6.3µM*
CS(=O)(=O)c1ccc(C(=O)NCCN2C(=O)S/C(=C\c3cccnc3)C2=O)cc1[N+](=O)[O-]	-3	5.6µM*	3%	?	nt	?
O=C(O)CCC(=O)OCCN(Cc1ccc(Oc2ccc([N+](=O)[O-])cc2)cc1)C(=O)C(Cl)Cl	-6	nt	nt	nt	2	nt
SMILES	Six1-Eya2 inh	RORgamma inh	CBFb RUNX1 block	MBNL1-CUG inh	CtBP-E1A blk	VP16 counter
S=C(NCCc1ccc(Cl)cc1)NCc1ccccc1	-1	?	nt	-3%	-18	?
N#Cc1ccc(Oc2cccc3cccnc23)c([N+](=O)[O-])c1	-6	8%	nt	?	-27	-14%
O=C(Nc1ncc(Cc2cccc(Cl)c2)s1)c1cccs1	4	7.1µM*	3%	4%	-1	16µM*
COc1ccccc1NC(=S)NCc1ccccn1	-9	?	-7%	nt	-6	?
CCOc1ccc(C(=O)NC(Cc2ccccc2)C(=O)OC)cc1 (configuration not stated)	5	-12%	4%	-9%	0	-20%
O=C(Nc1ccc(F)cc1)C(CCc1ccccc1)N1CCN(Cc2c(F)cccc2Cl)CC1 (configuration not stated)	-13	nt	nt	nt	-2	nt
O=C(COc1cccc(Cl)c1)NNC(=S)Nc1ccccc1	-2	0.89µM*	-6%	-11%	0	1µM*
O=C(Nc1ccc(O)c(-c2nc3ccccc3o2)c1)C1(c2ccc(Br)cc2)CCCC1	3	6.3µM*	2%	-4%	2	5.6µM*
CC(NC(=O)CN(C)Cc1nc2ccccc2c(=O)[nH]1)c1ccccc1 (configuration not stated)	-7	5%	0%	-6%	-6	-5%
O=C(NCCCn1ccnc1)c1[nH]c(C(F)(F)F)nc1-c1ccccc1	-7	nt	nt	nt	1	nt
CCn1c(C(=O)N2CCC(C(=O)NCCCSC3CCCCC3)CC2)cc2sccc21	-2	-60%	-13%	-11%	-13	14µM*
CC1CCCCN1S(=O)(=O)c1ccc(C(=O)Nc2nnc(-c3ccccc3Cl)o2)cc1 (configuration not stated)	0	0.71µM*	-2%	8%	-6	0.5µM*
O=C(N/N=C/c1ccc2ncccc2c1)c1ccco1	-3	7.9µM*	-13%	?	-19	?
O=C1C=CC(=O)N1c1cccc2cccnc12	-29	nt	nt	nt	0	nt
Cc1ccc(Cn2cccc2C2=NC(C)CO2)cc1 (configuration not stated)	-9	18µM*	-3%	-1%	-3	-7%
CCNC(=S)NNC(=O)c1ccccn1	-95*	8.9µM*	9%	-4%[11.5 µM]	-96*	?
COCC(C)n1c(C)cc(C(=O)COC(=O)c2c(C)nn(-c3ccccc3)c2C)c1C (configuration not stated)	-10	31%	-13%	7%	-17	-2%
O=C(N/N=C/c1cccnc1)c1ccc(F)cc1	-18	2%	nt	15%	-17	-13%
COC(=O)c1c(NC(=O)CCl)sc(C(=O)N2CCOCC2)c1C	6	10µM*	nt	-9%	0	1.8µM*
S=C(NCCc1ccc(Cl)cc1)NCc1ccco1	2	11µM*	-5%	-3%	4	-21%
O=C(CSc1nnc(CNC(=O)c2c(F)cccc2F)o1)Nc1ccc2c(c1)OCO2	1	2%	nt	-2%	-1	-2%
